Screening data (PubChem)
EZH2 inh: inhibitors of human EZH2/PRC2 methyltransferase; Q15910; PRC2 H3K27 methylation, DELFIA TRF, 1 h; inhibition, % at 12.5 µM; 57,000 tested, 0.35% active;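 active = mean inhibition of replicates at least 50% and every single replicate also reaching 50%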;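 note: dimethyl H3K27 on biotinylated H3 21-44 peptide detected by antibody; plate controls were median neutral control wells for no effect and median positive control wells for full effect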
Target sequence (Q15910 whole entry, looked up): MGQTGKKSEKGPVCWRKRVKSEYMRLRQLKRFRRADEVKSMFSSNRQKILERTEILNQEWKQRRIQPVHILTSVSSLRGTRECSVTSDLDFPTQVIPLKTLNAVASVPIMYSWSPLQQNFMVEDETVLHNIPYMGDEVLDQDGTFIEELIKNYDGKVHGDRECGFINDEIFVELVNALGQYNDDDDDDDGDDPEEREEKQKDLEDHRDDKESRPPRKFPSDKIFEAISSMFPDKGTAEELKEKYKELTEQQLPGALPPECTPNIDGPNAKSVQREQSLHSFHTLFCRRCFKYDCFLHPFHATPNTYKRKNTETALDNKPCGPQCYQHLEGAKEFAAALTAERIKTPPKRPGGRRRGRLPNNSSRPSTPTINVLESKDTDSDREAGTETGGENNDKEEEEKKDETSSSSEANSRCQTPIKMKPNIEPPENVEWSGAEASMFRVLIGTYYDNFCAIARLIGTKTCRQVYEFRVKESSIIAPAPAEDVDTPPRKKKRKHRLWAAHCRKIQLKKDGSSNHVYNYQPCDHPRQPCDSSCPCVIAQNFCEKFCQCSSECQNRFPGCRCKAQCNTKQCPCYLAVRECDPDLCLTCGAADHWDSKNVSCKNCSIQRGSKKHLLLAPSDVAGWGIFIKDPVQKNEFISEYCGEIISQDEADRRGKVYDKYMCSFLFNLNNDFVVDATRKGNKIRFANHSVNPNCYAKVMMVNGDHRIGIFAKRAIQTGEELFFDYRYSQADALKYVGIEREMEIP
* = called active by the depositor. This is one part of a sample in which hits are shown more often than they occur.

SMILES	EZH2 inh
Cc1cc2nc(-c3cccc(NC(=O)COc4ccc(Br)cc4)c3C)oc2cc1C	-5.1
C[C@@H]1CN([C@@H](C)CO)S(=O)(=O)c2ccc(C3=CCCCC3)cc2O[C@H]1CN(C)Cc1cccc(C(=O)O)c1	55.7*
O=c1c(O)c(-c2cc(O)c(O)c(O)c2)oc2cc(O)cc(O)c12	93.1*
Cc1cc(C)nc(SC(C)C(=O)Nc2ccccc2)n1 (stereo unspecified)	1.0
O=C(CSc1nnc2ccccn12)Nc1c(Cl)cc(Cl)cc1Cl	-9.0
Cc1ccc(S(=O)(=O)N2C(=O)CCC2C(=O)Nc2ccccc2-c2ccccc2)cc1 (stereo unspecified)	-16.4
COC(=O)C1=COC(O[C@@H]2O[C@H](CO)[C@@H](O)[C@H](O)[C@H]2O)[C@@H]2[C@@](C)(O)[C@@H](OC(=O)/C=C\c3ccccc3)C[C@]12O (stereo partly specified)	22.0
CCn1c(SCC(=O)Nc2cc(C)c(C)cc2Br)nnc1-c1ccccc1F	5.5
COc1cc([N+](=O)[O-])ccc1NC(=O)c1ccccc1OCC(=O)NC(C)(C)C	-1.3
C[C@@H]1O[C@@H](OC[C@H]2O[C@@H](Oc3ccc(O)cc3)[C@H](O)[C@@H](OC(=O)c3ccc(O)cc3)[C@@H]2O)[C@H](O)[C@H](O)[C@H]1O	37.5
COc1ccc(C)cc1NC(=O)CN(c1cc(Cl)c(Cl)cc1Cl)S(C)(=O)=O	6.7
c1ccc2c(c1)OCC(c1nn3c(Cn4cnc5ccccc54)nnc3s1)O2 (stereo unspecified)	-3.9
NC(=O)COc1ccc(/C=N/NC(=O)c2ccc(C(=O)NO)cc2)cc1	0.1
CC1CCc2c(sc3nc(SCC(=O)NCC4CCCO4)n(-c4ccccc4)c(=O)c23)C1 (stereo unspecified)	-9.2
COC(=O)c1c(NC(=O)COc2ccc(Cl)c(C)c2)sc2c1CCC2	-13.5
Cc1nnc(SCC(=O)Nc2ccc(I)cc2C)s1	5.8
O=C(CCCCCCC(=O)Nc1ccccc1O)N/N=C/c1ccc(F)cc1	-3.0
COc1cc2c(cc1NC(=O)CN(C)S(=O)(=O)c1ccc(Cl)cc1)oc1ccccc12	-0.5
O=C(CSc1n[nH]c(-c2ccc(Cl)cc2Cl)n1)Nc1cc(C(F)(F)F)ccc1Cl	9.3
O=C(CSc1nc2ccccc2c(=O)[nH]1)Nc1ccc(Br)c(Cl)c1	55.4*
CCn1c(SCC(=O)N2CCc3ccccc32)nnc1-c1ccc([N+](=O)[O-])cc1	-11.2
[N-]=[N+]=Nc1cccc(C(=O)N2CCN(c3ccccc3)CC2)c1	17.7
O=C1c2cccc3cccc(c23)N1Cc1ccc(F)cc1Cl	59.8*
COc1ccc(-c2coc3c(OC)c(OC)cc(OC)c3c2=O)cc1	6.6
N#C/C(=C\c1ccc(O)c(O)c1)C(=O)NC1CCC(CC2CCC(NC(=O)/C(C#N)=C/c3ccc(O)c(O)c3)CC2)CC1 (stereo unspecified)	31.2
SMILES	EZH2 inh
COC(=O)C(O)(c1ccc(NC(=S)NC(=O)c2ccc(Cl)cc2Cl)c(OC)c1)C(F)(F)F (stereo unspecified)	28.3
Cc1cc(Cl)cc(Br)c1OCCCSc1ncccn1	62.2*
CN(C(=O)c1ccn[nH]1)C1CC(C)(C)N(C)C(C)(C)C1	-20.5
Cn1c(SCC(=O)Nc2ccc(Oc3ccccc3)cc2)nnc1-c1ccccc1Cl	23.4
O=[N+]([O-])c1ccccc1OCCCCSc1ncccn1	5.3
C[C@H]1CN([C@@H](C)CO)C(=O)c2cc(C#Cc3ccccc3)cnc2O[C@@H]1CN(C)CC1CCOCC1	-12.3
COc1cc(/C=C/c2ccc(OC)cc2OC)cc(OC)c1	51.3*
O=S(=O)(Cc1ccc(Cl)cc1)NCc1ccccn1	-0.3
Cc1cc(N)n(-c2ccc(Oc3ccccc3)cc2S(=O)(=O)O)n1	10.1
C[C@H](CO)N1C[C@H](C)[C@@H](CN(C)Cc2ccccc2)Oc2cc(/C=C/c3ccccc3)ccc2S1(=O)=O	-0.5
COC(=O)CCCCCCC(=O)N/N=C/C=C/c1ccccc1	18.8
CC1(CO)C=Cc2c(cc(O)c3c(=O)c(-c4ccc(O)cc4)coc23)O1 (stereo unspecified)	64.9*
N#Cc1ccccc1NC(=O)CCSc1nc(-c2ccccc2)c2cc(Cl)ccc2n1	19.3
Cc1ccnc(SCC(=O)Nc2ccc(Br)cc2F)n1	5.8
N#Cc1ccc(/C=N/NC(=O)CCCCCC(=O)O)cc1	-10.3
Cc1nc(CSc2ncnc3sc(C)c(C)c23)cs1	3.4
O=c1c(O[C@@H]2O[C@H](CO)[C@@H](O)[C@H](O)[C@H]2O)c(-c2ccc(O)c(O)c2)oc2cc(O)cc(O)c12	58.2*
COc1ccc(C(C)=O)c(O)c1	-2.7
C[C@H](CO)N1C[C@H](C)[C@@H](CN(C)Cc2cccc(C(=O)O)c2)Oc2cc(Br)ccc2S1(=O)=O	12.5
COc1cccc(C(=O)OCc2nc3ccccc3s2)c1	52.8*
O=C(NO)c1ccc(C(=O)N/N=C/c2ccc(O)cc2Br)cc1	4.1
C[C@@H]1CN([C@H](C)CO)S(=O)(=O)c2ccc(Br)cc2O[C@H]1CN(C)Cc1cccc(C(=O)O)c1	0.6
C[C@@H]1O[C@@H](OC[C@H]2O[C@@H](OCCc3ccccc3)[C@H](O)[C@@H](O)[C@@H]2O)[C@H](O)[C@H](O)[C@H]1O	52.0*
O=C(CSc1nc2ccccc2s1)Nc1ccc(Cl)c(C(F)(F)F)c1	26.2
C[C@H]1CN([C@@H](C)CO)S(=O)(=O)c2ccc(/C=C/c3ccccc3)cc2O[C@@H]1CN(C)Cc1ccc(C(=O)O)cc1	52.8*
SMILES	EZH2 inh
O=C(CSc1nccc(=O)[nH]1)Nc1cccc(I)c1	-17.1
Cc1sc(NC(=O)COc2ccccc2C(C)C)c(C(N)=O)c1C	4.7
O=c1cc(-c2ccc(O)cc2)oc2c(C3OC(CO)C(O)C(O)C3O)c(O)c(C3OCC(O)C(O)C3O)c(O)c12 (stereo unspecified)	99.4*
O=c1c(-c2ccc(O)cc2)coc2cc(OC3OC(CO)C(O)C(O)C3O)cc(O)c12 (stereo unspecified)	8.5
COC(=O)c1ccc(NC(=O)CSc2nnnn2C2CC3CCC2C3)cc1 (stereo unspecified)	-4.9
CC(C)c1ccc(NC(=O)CN(C)S(=O)(=O)c2ccc(F)cc2)cc1	-11.6
O=C(CNS(=O)(=O)c1ccc(Br)cc1)Nc1cccc2ccccc12	11.1
CCn1c(NCCCO)nc2ccccc21	10.1
O=C(Cn1ccc([N+](=O)[O-])n1)Nc1ccc(F)c(Cl)c1	2.2
C[C@@H]1CN([C@H](C)CO)C(=O)CCCn2nncc2CO[C@@H]1CN(C)Cc1ccncc1	2.0
O=C1CC(c2ccc(O)cc2)Oc2cc(O[C@@H]3O[C@H](CO)[C@@H](O)[C@H](O)[C@H]3O)cc(O)c21 (stereo partly specified)	-2.1
COc1ccc(/C=C2/SC(=S)NC2=O)cc1COc1ccc(F)cc1F	92.2*
COC(=O)C1=COC(OC2OC(CO)C(O)C(O)C2O)C2C1C=CC2(O)CO (stereo unspecified)	99.1*
CCOC(=O)C1=C(C)NC(=S)NC1c1cc(I)c(OCC#N)c(OC)c1 (stereo unspecified)	-3.7
COc1ccc(C(=O)CSc2nc(C)[nH]c2[N+](=O)[O-])cc1Br	10.9
CCCN1C(=O)C(O)(CC(=O)c2ccc(OC)c([N+](=O)[O-])c2)c2cc(Br)ccc21 (stereo unspecified)	7.7
O=C(CSc1nnc(-c2ccncc2)n1-c1ccc(Cl)cc1)Nc1ccccc1-c1ccccc1	22.3
O=C(CSc1ncn[nH]1)N(c1ccccc1)c1ccccc1	3.8
O=C(O)CCCC[C@@H]1SC[C@@H]2NC(=O)N[C@@H]21	99.1*
O=C(CSc1nc2ccccc2[nH]1)Nc1ccc(Cl)c(Br)c1	54.3*
CN(C)CCNc1nc2c(c(=O)n(C)c(=O)n2C)n1Cc1ccccc1F	4.0
O=c1c(O)c(-c2ccccc2)oc2cc(O)cc(O)c12	-0.6
COC(=O)CCCCCCC(=O)N/N=C/c1ccc(OC)cc1OC	7.9
